Assay results as given in PubChem BioAssay (NCATS).
Unmarked numbers belong to inactive results. For part of these data: Measured potencies and affinities stand elsewhere. Active and inactive are the calls of the source. How the calls were made is not given here.

What was measured:
[1] = Ebola virus entry assay, green fluorescence channel
[2] = Ebola virus entry assay, blue channel fluorescence
[3] = Ebola virus entry assay, ratio channel
[4] = Ebola virus entry assay, green channel fluorescence
[5] = Ebola virus entry assay, reporter ratio channel; Channel type: primary
[6] = Ebola virus entry assay, blue channel (ratio component)
Wherever efficacy is given: 0% is about no effect.

SMILES | efficacy [1] | outcome [2] | outcome [3] | outcome [4] | outcome [5] | outcome [6] | AC50 [3] | AC50 [5]
O=S(=O)(c1cccc2cnccc12)N1CCCNCC1 | -11.7% | inactive | inactive | inactive | inactive | inactive | – | –
CC(=O)OCC(=O)NCCCOc1cccc(CN2CCCCC2)c1 | -11.5% | inactive | inactive | inactive | inactive | inactive | – | –
CCN(CC)C(=O)N1CCN(C)CC1 | -16.8% | inactive | inactive | inactive | inactive | inactive | – | –
CCn1cc(C(=O)O)c(=O)c2cc(F)c(N3CCN(C)CC3)cc21 | -16.7% | inactive | inactive | inactive | inactive | inactive | – | –
O=c1ccc2ccccc2o1 | 11.1% | inactive | inactive | inactive | inactive | inactive | – | –
NCC1CCC(C(=O)Oc2ccc(CCC(=O)O)cc2)CC1 (stereo not drawn) | 32.3% | inactive | inactive | inactive | inactive | inactive | – | –
CCN(CC)C(=O)c1cccc(C)c1 | -20% | inactive | inactive | inactive | inactive | inactive | – | –
O=C1Cc2cc(Cl)ccc2N1 | -20.6% | inactive | inactive | inactive | inactive | inactive | – | –
O=C(OCC(COC(=O)c1cccnc1)(COC(=O)c1cccnc1)COC(=O)c1cccnc1)c1cccnc1 | -29.2% | inactive | inactive | inactive | inactive | inactive | – | –
COCCOC(=O)C1=C(C)NC(C)=C(C(=O)OC/C=C/c2ccccc2)C1c1cccc([N+](=O)[O-])c1 (stereo not drawn) | 17.5% | inactive | inactive | inactive | inactive | inactive | – | –
O=C(Nc1ccc(C(=O)O)c(O)c1)c1ccccc1 | -10.4% | inactive | inactive | inactive | inactive | inactive | – | –
C#Cc1ccc(-c2ccccc2F)cc1 | 15.3% | inactive | inactive | inactive | inactive | inactive | – | –
O=C(Oc1cccc2cccnc12)c1ccccc1 | -27.7% | inactive | inactive | inactive | inactive | inactive | – | –
O=C(NCCCN1CCOCC1)c1ccc(Cl)cc1 | -12.2% | inactive | inactive | inactive | inactive | inactive | – | –
NC[C@H]1O[C@H](O[C@H]2[C@H](O)[C@@H](O[C@H]3O[C@H](CO)[C@@H](O)[C@H](N)[C@H]3O)[C@H](N)C[C@@H]2N)[C@H](N)[C@@H](O)[C@@H]1O | -12.5% | inactive | inactive | inactive | inactive | inactive | – | –
CCC(=O)c1ccc(O)cc1 | -30% | inactive | inactive | inactive | inactive | inactive | – | –
O=C(O)CCC(=O)c1ccc(-c2ccccc2)cc1 | 17.7% | inactive | inactive | inactive | inactive | inactive | – | –
O=C1Nc2cc(Cl)ccc2Oc2ccccc21 | -23% | inactive | inactive | inactive | inactive | inactive | – | –
O=C1CC2(CCCC2)CC(=O)N1CCCCN1CCN(c2ncccn2)CC1 | 11.1% | inactive | – | inactive | – | inactive | 22.4 µM (active) | 22.4 µM (active)
CC1(C)[C@@H]2CC[C@@]1(C)C(=O)C2 | 9.79% | inactive | inactive | inactive | inactive | inactive | – | –
Clc1ccccc1-c1nc(-c2ccncc2)no1 | -9.78% | inactive | inactive | inactive | inactive | inactive | – | –
Cc1ccc(C(C)OC(=O)C2(C)CCC(C(=O)O)C2(C)C)cc1 (stereo not drawn) | 24.8% | inactive | inactive | inactive | inactive | inactive | – | –
N#Cc1cc(NC(=O)C(=O)O)c(Cl)c(NC(=O)C(=O)O)c1 | 18.8% | inactive | inactive | inactive | inactive | inactive | – | –

SMILES | efficacy [1] | outcome [2] | outcome [3] | outcome [4] | outcome [5] | outcome [6] | AC50 [3] | AC50 [5]
O=C1c2ccccc2S(=O)(=O)N1CCCCN1CCN(c2ncccn2)CC1 | 29.9% | inactive | inactive | inactive | inactive | inactive | – | –
CNc1c2c(nn1C)CCCC2 | -13.1% | inactive | inactive | inactive | inactive | inactive | – | –
CC(C(=O)O)c1ccc2c(c1)Cc1cccnc1O2 (stereo not drawn) | -16.5% | inactive | inactive | inactive | inactive | inactive | – | –
Cc1c(Cn2ccnc2)c2ccccc2n1CCC(=O)O | 14% | inactive | inactive | inactive | inactive | inactive | – | –
CC(=O)[C@H]1CC[C@H]2[C@@H]3CC=C4C[C@@H](O)CC[C@]4(C)[C@H]3CC[C@]12C | -13.3% | inactive | inactive | inactive | inactive | inactive | – | –
C[C@@H]1C[C@H]2[C@@H]3CCC4=CC(=O)C=C[C@]4(C)[C@@]3(F)[C@@H](O)C[C@]2(C)[C@H]1C(=O)CO | 20.4% | inactive | inactive | inactive | inactive | inactive | – | –
OC[C@@H](O)[C@@H](O)[C@H](O)[C@H](O)CO | 11.8% | inactive | inactive | inactive | inactive | inactive | – | –
CCCOC(=O)c1ccc(N)cc1 | 7.92% | inactive | inactive | inactive | inactive | inactive | – | –
Cc1ncc(CSSCc2cnc(C)c(O)c2CO)c(CO)c1O | -36.5% | inactive | inactive | inactive | inactive | inactive | – | –
Cc1sccc1Br | -12.3% | inactive | inactive | inactive | inactive | inactive | – | –
O=C(O)CCC(=O)OC[C@@H](NC(=O)C(Cl)Cl)[C@H](O)c1ccc([N+](=O)[O-])cc1 | 19.1% | inactive | inactive | inactive | inactive | inactive | – | –
COc1ccc([C@@H]2Sc3ccccc3NC(=O)[C@@H]2O)cc1 | -10.4% | inactive | inactive | inactive | inactive | inactive | – | –
C[C@H]1C[C@H]2[C@@H]3CCC4=CC(=O)C=C[C@]4(C)[C@H]3C(=O)C[C@]2(C)[C@@]1(O)C(=O)CO | -24.9% | inactive | inactive | inactive | inactive | inactive | – | –
O=C(O)CP(=O)(O)O | -15.3% | inactive | inactive | inactive | inactive | inactive | – | –
Cc1c(Cl)cccc1Nc1ccccc1C(=O)O | 13.8% | inactive | inactive | inactive | inactive | inactive | – | –
CCCCC(=O)O[C@]1(C(=O)CO)[C@@H](C)C[C@H]2[C@@H]3CCC4=CC(=O)C=C[C@]4(C)[C@@]3(F)[C@@H](O)C[C@@]21C | 22.2% | inactive | inactive | inactive | inactive | inactive | – | –
C[N+]1(CC2COC(c3ccccc3)(C3CCCCC3)O2)CCCCC1 (stereo not drawn) | 48.1% | inactive | inactive | inactive | inactive | inactive | – | –
C/C=C(/C(=C/C)c1ccc(OC(C)=O)cc1)c1ccc(OC(C)=O)cc1 | 15.4% | inactive | inactive | inactive | inactive | inactive | – | –
C[C@@H](O)[C@H](N)C(=O)O | -9.88% | inactive | inactive | inactive | inactive | inactive | – | –
OCC(CO)N[C@H]1C[C@](O)(CO)[C@@H](O)[C@H](O)[C@H]1O | -14.7% | inactive | inactive | inactive | inactive | inactive | – | –
COC(=O)C1=C(C)NC(COC(N)=O)=C(C(=O)OC(C)C)C1c1cccc(Cl)c1Cl (stereo not drawn) | 27.1% | inactive | – | inactive | – | inactive | 22.4 µM (active) | 22.4 µM (active)
N[C@H]1CN(c2c(F)cc3c(=O)c(C(=O)O)cn(C4C[C@@H]4F)c3c2Cl)CC12CC2 (stereo partly drawn) | -25.5% | inactive | inactive | inactive | inactive | inactive | – | –
O=C(CCCCCCCCC#CI)Oc1ccccc1 | -20.5% | inactive | inactive | inactive | inactive | inactive | – | –

SMILES | efficacy [1] | outcome [2] | outcome [3] | outcome [4] | outcome [5] | outcome [6] | AC50 [3] | AC50 [5]
COCCc1ccc(OCC(O)CNC(C)C)cc1 (stereo not drawn) | -31.6% | inactive | inactive | inactive | inactive | inactive | – | –
CCOC(=O)c1cc(=O)c2c(OCC(COc3cccc4oc(C(=O)OCC)cc(=O)c34)OC(=O)[C@@H](N)CCCCN)cccc2o1 | -21.2% | inactive | inactive | inactive | inactive | inactive | – | –
CC(C)CCCC(C)N (stereo not drawn) | -16.5% | inactive | inactive | inactive | inactive | inactive | – | –
CC(O)Cn1cnc2c1c(=O)n(C)c(=O)n2C (stereo not drawn) | 6.04% | inactive | inactive | inactive | inactive | inactive | – | –
Cc1cccc(C)c1NC(=O)C(C)N (stereo not drawn) | -28.5% | inactive | inactive | inactive | inactive | inactive | – | –
CCCCCCCCCCCCCCCCCCOCC(O)CO (stereo not drawn) | -25.1% | inactive | inactive | inactive | inactive | inactive | – | –
CCCc1ncc(C(=O)O)s1 | -25.8% | inactive | inactive | inactive | inactive | inactive | – | –
C#C[C@]1(O)CC[C@H]2[C@@H]3CCc4cc(OC)ccc4[C@H]3CC[C@@]21C | 19% | inactive | – | inactive | – | inactive | 2.82 µM (active) | 2.82 µM (active)
COc1ccc2cc(C=O)ccc2c1 | -11.5% | inactive | inactive | inactive | inactive | inactive | – | –
CO/N=C(\C(=O)O)c1csc(NC(=O)CCl)n1 | 7.58% | inactive | inactive | inactive | inactive | inactive | – | –
C[N+]12CCC(CC1)C(OC(=O)C(O)(c1ccccc1)c1ccccc1)C2 (stereo not drawn) | 11.2% | inactive | inactive | inactive | inactive | inactive | – | –
O=C1c2cccc(O)c2C(=O)c2c(O)cccc21 | -10.2% | inactive | inactive | inactive | inactive | inactive | – | –
COc1ccc(CCC(C)=O)cc1 | 11.4% | inactive | inactive | inactive | inactive | inactive | – | –
Cc1ccc(Nc2c(F)cccc2Cl)c(CC(=O)O)c1 | -7.19% | inactive | inactive | inactive | inactive | inactive | – | –
NS(=O)(=O)c1cc(C(=O)O)c(NCc2ccco2)cc1Cl | -30.8% | inactive | inactive | inactive | inactive | inactive | – | –
CCOC(=O)C(C#N)=C(c1ccccc1)c1ccccc1 | 19.4% | inactive | inactive | inactive | inactive | inactive | – | –
CC(C)=CCC/C(C)=C/CC/C(C)=C/C(=O)OCC(=O)[C@@]1(O)CC[C@H]2[C@@H]3CCC4=CC(=O)C=C[C@]4(C)[C@H]3[C@@H](O)C[C@@]21C | 14.4% | inactive | inactive | inactive | inactive | inactive | – | –
O=C(O)CCc1nc(-c2ccccc2)c(-c2ccccc2)o1 | 18.2% | inactive | inactive | inactive | inactive | inactive | – | –
O=C(O)C(=O)Nc1cccc(-c2nn[nH]n2)c1 | 14.4% | inactive | inactive | inactive | inactive | inactive | – | –
CC(=O)[C@@]1(O)CC[C@H]2[C@@H]3CCC4=CC(=O)CC[C@]4(C)[C@H]3CC[C@@]21C | -9% | inactive | inactive | inactive | inactive | inactive | – | –
CCCCCC1Nc2cc(C(F)(F)F)c(S(N)(=O)=O)cc2S(=O)(=O)N1 (stereo not drawn) | -15.8% | inactive | inactive | inactive | inactive | inactive | – | –
CCc1cccc2c3c([nH]c12)C(CC)(CC(=O)O)OCC3 (stereo not drawn) | 8.5% | inactive | inactive | inactive | inactive | inactive | – | –
